# In PubChem BioAssay AID1209 (Sanford-Burnham Center for Chemical Genomics, 2008):
# The campaign covered roughly 190,000 compounds. About 810 (0.43%) were called active. No stated cut-off is given here; in the data, active means inhibition above about 50%; inactive means the rest. What follows is part of a selection rich in actives, with near analogues and random picks from the rest.
# Molecular target: Mannose-6-phosphate isomerase (Homo sapiens) (UniProt P34949)
# Test: MPI enzyme activity inhibition – biochemical, fluorescence intensity, coupled assay, primary screen (AID 1209);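 further: plate controls were DMSO vehicle for no effect and wells lacking substrate for full effect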
# Settings: purified PMI enzyme, at 20 µM, stronger effect = higher value
# Chain of Mannose-6-phosphate isomerase (Homo sapiens) (P34949 whole entry, looked up): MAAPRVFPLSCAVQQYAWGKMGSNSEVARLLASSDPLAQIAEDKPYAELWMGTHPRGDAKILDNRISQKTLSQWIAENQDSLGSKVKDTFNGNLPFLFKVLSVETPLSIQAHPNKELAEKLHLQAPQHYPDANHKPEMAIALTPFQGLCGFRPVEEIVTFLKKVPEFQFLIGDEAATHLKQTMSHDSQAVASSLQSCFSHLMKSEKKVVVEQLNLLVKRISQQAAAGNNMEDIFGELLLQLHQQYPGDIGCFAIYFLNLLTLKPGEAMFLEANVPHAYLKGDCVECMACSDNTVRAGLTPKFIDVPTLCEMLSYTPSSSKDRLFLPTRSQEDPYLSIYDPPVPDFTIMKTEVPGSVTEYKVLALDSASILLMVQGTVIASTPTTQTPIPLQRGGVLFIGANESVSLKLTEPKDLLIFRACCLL
row,SMILES,inhibition
1,CC(=O)NC1C(=O)N=C(SCC(=O)Nc2sc3c(c2C#N)CCCCCC3)NC1=O (stereo unspecified),66.1% (active)
2,COc1ccc(NS(=O)(=O)c2ccc(N3CCOCC3)c(NC(=O)c3ccc(OC)cc3)c2)cc1,9.7% (inactive)
3,Cc1ccccc1-n1nnnc1SCc1ncc(-c2ccccc2)o1,5.3% (inactive)
4,COc1ccc(C(C)=O)c(OC(=O)c2ccc(OC)c(OC)c2)c1,17.5% (inactive)
5,N#Cc1cnn2ccc(-c3ccc4c(c3)CCC4)nc12,0.4% (inactive)
6,COc1cc2c(cc1OC)CC(=O)N(C)CC2,3.4% (inactive)
7,Oc1ccc(CN2CCN(c3ccccc3)CC2)c2cccnc12,35.3% (inactive)
8,O=C(/C=C/c1ccccc1)NCCN1CCOCC1,2.1% (inactive)
9,Cc1ccccc1CN1N=C(/C=C/c2ccccc2)CCC1=O,-3.6% (inactive)
10,CC(C)(C)NC(=O)COc1ccc(CNc2ncn[nH]2)cc1,6.1% (inactive)
11,Cc1nn(C(C)CC(=O)O)c(C)c1Br (stereo unspecified),-0.1% (inactive)
12,COCC(=O)N(C)c1nnc(-c2ccccn2)s1,102% (active)
13,CCn1c(Cc2ccccc2)nnc1SCC(=O)Nc1cc(C)on1,-6.5% (inactive)
14,COc1cc(CNc2ccc(N3CCN(C(C)=O)CC3)cc2)ccc1OCc1ccccc1,20% (inactive)
15,Cc1cc(Cl)ccc1N=Cc1c(O)n(C)c(=O)n(C)c1=O,9.5% (inactive)
16,O=C(CSc1n[nH]c(=O)[nH]c1=O)Nc1ccc(C(=O)O)cc1,-8.4% (inactive)
17,FC(F)Oc1cccc(NC(=S)N2CCN(c3ccccn3)CC2)c1,65.6% (active)
18,CCn1c(SCC(=O)N2CCCc3ccccc32)nnc1-c1ccoc1C,-2.9% (inactive)
19,Nc1ccc(S(=O)(=O)NC2(C(F)(F)F)NC(=O)N(c3ccccc3Cl)C2=O)cc1 (stereo unspecified),3.9% (inactive)
20,O=C(CSc1ccc(-c2ccccn2)nn1)c1ccc([N+](=O)[O-])cc1,3.7% (inactive)
21,CCCSc1cc(NCCOC(=O)CCC)c([N+](=O)[O-])c2nonc12,41.9% (inactive)

row,SMILES,inhibition
1,COc1ccc2ccccc2c1C1CC(=O)N2CN(C)CSC2=C1C#N (stereo unspecified),54.3% (active)
2,Cc1occc1C(=O)Nc1nnc(-c2cccs2)s1,6.2% (inactive)
3,O=S(=O)(NCCNS(=O)(=O)c1cccs1)c1cccs1,-15.3% (inactive)
4,Cc1ccc(NC(=O)c2sc(=S)n(-c3cc(C)ccc3F)c2N)cc1,1.4% (inactive)
5,COc1ccc(NC(=O)C(c2ccccc2)N(C)C(=O)CNC(C)=O)cc1 (stereo unspecified),-1.1% (inactive)
6,Cn1cnc2ccc([N+](=O)[O-])cc2c1=O,-6% (inactive)
7,Cc1c(C(=O)N2CCN(c3ccccc3F)CC2)sc2ncn(CC(=O)N3CCOCC3)c(=O)c12,-1.6% (inactive)
8,O=C(CSc1nc2c(sc3ccccc32)c(=O)n1CCO)NCC1CCCO1 (stereo unspecified),54% (active)
9,NS(=O)(=O)c1ccc(NC(=O)C2(c3ccccc3)CCCC2)cc1,1.9% (inactive)
10,CCCn1nnnc1NC(=O)c1cc(Cl)ccc1Cl,13.1% (inactive)
11,COc1ccc(-c2csc(Nc3ccc(S(=O)(=O)Nc4cc(C)on4)cc3)n2)cc1C,18.4% (inactive)
12,O=C(CS(=O)(=O)c1cn(Cc2cccc(F)c2)c2ccccc12)N1CCOCC1,5.3% (inactive)
13,CCOC(=O)N1CCN(c2cc(NCCO)c([N+](=O)[O-])c3nonc23)CC1,56.2% (active)
14,CCOC(=O)c1c(NC(=O)CSc2nnnn2-c2ccc(OC)cc2)sc(C)c1C,60% (active)
15,O=S(=O)(NCCSCc1c(Cl)cccc1Cl)c1ccc2c(c1)OCCO2,2.4% (inactive)
16,COc1ccc(OC)c(-n2c(=S)[nH]c3c(sc(=S)n3-c3ccccc3)c2=O)c1,9.9% (inactive)
17,CCOC(=O)C1C(c2ccc(O)c(O)c2)NC(=S)NC1(O)C(F)(F)F (stereo unspecified),61.7% (active)
18,c1ccc(-c2ccc(C3=Nn4c(Cn5nnc6ccccc65)nnc4SC3)cc2)cc1,50.3% (active)
19,Cc1c(Nc2cc(N3CCOCC3)c3nonc3c2[N+](=O)[O-])c(=O)n(-c2ccccc2)n1C,19.4% (inactive)
20,CC[N+](C)(CC)CC(O)COCC1COc2ccccc2O1 (stereo unspecified),19.8% (inactive)
21,O=C(c1ccc(CS(=O)(=O)c2ccc(Br)cc2)o1)N1CCN(C2CCCCC2)CC1,-9% (inactive)

row,SMILES,inhibition
1,CCCCNc1nc(=S)[nH]c2cc(OC)c(OC)cc12,-4.5% (inactive)
2,CC(C)CC(c1nnnn1CCc1ccccc1)N1CCN(C(=O)c2ccco2)CC1 (stereo unspecified),7.4% (inactive)
3,S=C(c1ccc(-c2ccccc2Cl)o1)N1CCOCC1,70.8% (active)
4,COc1ccc(C(NC(=O)/C=C\c2ccco2)c2ccc(OC)c(OC)c2)cc1 (stereo unspecified),3.2% (inactive)
5,Cn1c(C(C(=O)NCC2CCCO2)N(CCc2ccccc2)C(=O)Cn2nnc3ccccc32)nc2ccccc21 (stereo unspecified),2.6% (inactive)
6,O=C(NC(=S)Nc1cc(S(=O)(=O)N2CCOCC2)ccc1N1CCOCC1)C1CCCC1,-1.5% (inactive)
7,CC1(C)C2CCC1(CS(=O)(=O)N1CCOCC1)C(=O)C2 (stereo unspecified),7.9% (inactive)
8,Cc1cc(/C=C(\C#N)C(N)=O)c(C)n1-c1ccc(N2CCOCC2)c([N+](=O)[O-])c1,3.6% (inactive)
9,NS(=O)(=O)c1ccc(CNC(=S)Nc2ccc(F)c(Cl)c2)cc1,17.2% (inactive)
10,Cc1ccc(N(C(=O)Cn2nnc3ccccc32)C(C(=O)NC2CCCCC2)c2cn(C)nc2C)cc1 (stereo unspecified),-4.2% (inactive)
11,CCc1nn(C(C)C(=O)N2CCN(Cc3ccccc3)CC2)c(=O)c2cc3occc3n12 (stereo unspecified),16.5% (inactive)
12,CC(SCC(=O)Nc1ccc(S(=O)(=O)N2CCCCC2)cc1)C(=O)O (stereo unspecified),3.5% (inactive)
13,CCOC(=O)c1sc(=S)n(-c2cc(F)ccc2F)c1N,37.9% (inactive)
14,CC1=Nn2c(nnc2-c2n[nH]c3c2CCC3)SC1,3.5% (inactive)
15,Cn1c(Cc2ccccc2)nnc1SCC(=O)Nc1cccc(S(=O)(=O)NC2=NCCCCC2)c1,5% (inactive)
16,CCCCn1c(NC(=O)c2ccco2)c(S(=O)(=O)c2ccc(C)cc2)c2nc3ccccc3nc21,50.9% (active)
17,Cc1ccc(S(=O)(=O)N(C)C)cc1NC(=S)Nc1ccc2cn[nH]c2c1,55.4% (active)
18,O=C(COC(=O)Cc1ccc(Br)cc1)NC1CCCCC1,-3.4% (inactive)
19,CCN(CC)C(=O)C1=C(C)NC(=S)NC1c1cccs1 (stereo unspecified),-9% (inactive)
